Shown are actives, neighbours in structure and some others; about 2.4% of the full set was active somewhere.
D2 ag-1 – agonists of human D2 dopamine receptor | P14416 | HEK293 T-REx D2 cells, calcium flux agonist mode | activation, % at 2 µM | 340,000 compounds, 0.53% hits | AID 485358;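 active = activation over 3 SD above normal in the single-dose calcium agonist read, cut at about 30% in these data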; also: 0% is about no effect
Target sequence (P14416 whole entry, looked up): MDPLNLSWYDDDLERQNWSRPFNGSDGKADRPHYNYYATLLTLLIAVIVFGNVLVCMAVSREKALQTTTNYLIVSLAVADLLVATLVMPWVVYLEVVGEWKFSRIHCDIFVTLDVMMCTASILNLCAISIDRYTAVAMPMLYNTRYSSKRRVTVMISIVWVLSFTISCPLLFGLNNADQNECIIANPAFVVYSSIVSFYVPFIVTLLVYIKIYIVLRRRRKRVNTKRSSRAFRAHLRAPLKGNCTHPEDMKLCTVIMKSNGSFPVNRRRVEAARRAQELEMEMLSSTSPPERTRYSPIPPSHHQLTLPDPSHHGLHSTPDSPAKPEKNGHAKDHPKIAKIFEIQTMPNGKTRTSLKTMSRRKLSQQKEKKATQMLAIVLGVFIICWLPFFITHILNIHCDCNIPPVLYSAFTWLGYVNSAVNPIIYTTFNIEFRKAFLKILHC
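Agonism scored from kinetic calcium signal (1 read/sec, 180 s) following compound pin transfer, after a 10 s baseline. Cells: HEK293 Trex line expressing inducible D2 receptor coupled to calcium, dye-loaded after overnight culture at 30 C.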
D2 ag-2 – agonists of human D2 dopamine receptor (beta-arrestin); P14416; DiscoveRx PathHunter D2 beta-arrestin, luminescence, 90 min; 100% = 57 uM dopamine signal; activation, % (no concentration beside the values); 360,000 compounds, 0.084% hits; AID 624465; in the data active = activation above about 40%; inconclusive = between about 15% and that limit
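DiscoveRx PathHunter D2 beta-arrestin cells (2,100/well) attached overnight, then compound-stimulated 90 min at 37 C in HBSS/10 mM HEPES/0.1% Tween-20 buffer; beta-galactosidase complementation read by luminescence after 1 h at ambient temperature. Dopamine 57 uM final (EC100) as control.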
D2 PAM-1 – D2 dopamine receptor (human) potentiation | potentiation, % at 10 µM | P14416 | AID 485347 | 340,000 compounds, 0.34% hits | HEK293 T-REx D2, calcium flux, EC20 dopamine potentiation;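 active = potentiation over 3 SD above the plate norm, cut at about 30% in these data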; also: 0% is about no effect
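Tetracycline-induced Hek293 Trex D2 cells, force-coupled to calcium, loaded with no-wash calcium dye. Compound added with 180 s kinetic read for agonism, then EC20 dopamine and a further 180 s read for potentiation.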
D2 PAM-2 – positive allosteric modulators of human D2 dopamine receptor | potentiation, % (test concentration not listed) | AID 624464 | 360,000 compounds, 0.23% hits | DiscoveRx D2 beta-arrestin cells, luminescence, 90 min; 100% = 57 uM dopamine signal; in the data active = potentiation above about 50%; inconclusive = mostly about 30% to 49%
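D2 cells co-treated with compound plus 50 nM dopamine (EC20) for 90 min at 37 deg C to detect potentiation. Beta-arrestin recruitment was read as enzyme-fragment luminescence after 1 h at ambient temperature. Full response was set by 57 uM dopamine.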
D2 antagonist – antagonizes the human D2 dopamine receptor; 340,000 compounds, 2% hits; AID 485344; P14416; HEK293 TREx D2 cells, calcium flux, dopamine EC80; inhibition, % at 10 µM; in the data active = inhibition above about 30%; inactive = below that, where a call was filed; also: 0% is about no effect
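Inhibition of EC80 dopamine-driven calcium flux, recorded kinetically, defines activity here; cells are a tetracycline-induced HEK293 T-REx line expressing force-coupled D2.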
* hit, by the source's call; u = inconclusive; x = not tested or not shown.

SMILES | D2 ag-1 | D2 ag-2 | D2 PAM-1 | D2 PAM-2 | D2 antagonist
COc1ccccc1C(=O)O/N=C(/c1ccncc1)c1ccc([N+](=O)[O-])cc1 | 1 | u | 4 | 100* | -8
CCOc1ccc(N2C(=O)CS(=O)(=O)C23C(=O)N(Cc2cccc(Cl)c2)c2ccccc23)cc1 (centres undefined) | 1 | x | -7 | x | x
O=C(CCn1c(=O)c2cccn2c2cccnc21)NCc1ccc(F)cc1 | -1 | x | 2 | x | x
O=C(Cn1c(=S)[nH]c2ccccc2c1=O)N1CCN(c2ccccc2)CC1 | 3 | -4 | 3 | -3 | 31*
Cc1cccc(NC(=S)NCC(c2ccccc2)N(C)C)c1 (centres undefined) | 0 | -1 | x | -12 | 38*
COc1ccc2c(c1)c1nc3ccccc3nc1n2CCCN1C(=O)c2ccccc2C1=O | 1 | 0 | 13 | -7 | 0
Cc1nc2sc(C(c3ccco3)N3CCN(c4ccccc4)CC3)c(O)n2n1 (centres undefined) | -1 | -2 | 14 | -4 | -6
O=C(NC1CCCC1)c1sc(=S)n2c1[nH]c(=O)c1ccccc12 | 4 | -1 | -3 | -14 | 9
COc1ccc(-c2noc(CCC(=O)NCCCN3CCN(c4ccc(F)cc4)CC3)n2)cc1 | 1 | -2 | -20 | -4 | 95*
COc1cc(C(=O)Nc2nc(C)c(Cc3ccc4c(c3)OCO4)s2)cc(OC)c1OC | 0 | -3 | -11 | -6 | 40*
COc1ccccc1N1CCN(CCCCN2C(=O)c3ccccc3C2=O)CC1 | x | -7 | x | -35 | x
CCc1ccc2[nH]c(=O)c(CN(Cc3ccc(F)cc3)C(c3nnnn3CCN3CCOCC3)C(C)C)cc2c1 (centres undefined) | -6 | -4 | 31* | -19 | -18
COc1cc(C(=O)OC(C)CN2CCN(C)CC2)cc(OC)c1OC (centres undefined) | 0 | -2 | 1 | -10 | -3
Cc1cc(C(=O)CSc2nc3ccccc3c(=O)[nH]2)c(C)n1C | 0 | -1 | 39* | -8 | -10
Nc1nc(N)c2c(ccc3nccc32)[nH]1 | -1 | -1 | 9 | 52* | -6
Cc1cc2c(N=O)c(NO)ccc2[nH]1 | x | 15 | x | 63* | x
OC(COc1ccc(Cl)cc1)CN1CCN(c2cccc(Cl)c2)CC1 (centres undefined) | 2 | 3 | -22 | -16 | 73*
OCCN1CCN(c2ncnc3nc[nH]c23)CC1 | 1 | -2 | -9 | -3 | 34*
O=C(NCc1ccccc1)c1nc(-c2cccs2)no1 | -2 | -8 | -1 | -1 | 36*
N#CC1(NC(=O)COC(=O)c2nc(Cl)c(Cl)c(N)c2Cl)CCCCC1 | 31* | 6 | -15 | -8 | -5
COC(=O)c1ccc(NC(=O)C2CC(=O)OC2c2ccccc2)cc1 (centres undefined) | 0 | -5 | -15 | -6 | 35*
O=C(Cc1cccs1)NC1CC(=O)N(c2ccc(F)cc2)C1 (centres undefined) | 1 | x | -2 | x | x
CCNC(=O)c1ccccc1SCc1ccccc1 | -1 | 3 | 10 | 0 | 14
CC(C)(C)C(=O)Nc1cccc(C(=O)OCc2cc(=O)n3nc(C4CC4)sc3n2)c1 | x | x | 10 | x | x
COc1ccc([C@@H]2C[C@H]3[C@@H](CN2S(=O)(=O)c2ccccc2)C(=O)C[C@@H](c2cccc(Cl)c2)N3S(=O)(=O)c2ccc(C)cc2)cc1 | x | 4 | x | -1 | x
SMILES | D2 ag-1 | D2 ag-2 | D2 PAM-1 | D2 PAM-2 | D2 antagonist
Cc1cc(=O)c2ccccc2n1Cc1ccccc1 | -1 | -4 | -3 | -12 | -2
O=C(C[C@H]1C(=O)N(Cc2ccccc2)C[C@@H]1Cc1ccccc1)Nc1ccc(Br)cc1 | x | -3 | x | x | x
COc1cc(CCC(=O)OCC(=O)Nc2ccc(C(N)=O)cc2)cc(OC)c1OC | 0 | 6 | 3 | 7 | 39*
COc1cccc(NC(=O)Cn2c(=O)n(CCCCC(=O)NCc3ccccc3Cl)c(=O)c3ccccc32)c1 | 0 | x | -2 | x | x
COc1ccc(N2C(=O)CSC23C(=O)N(CC(=O)NCCc2ccccc2)c2ccccc23)cc1 (centres undefined) | 2 | x | 0 | x | x
C=CCN(CC=C)Cc1c(C)[nH]c2c(C)c(C)ccc2c1=O | 0 | -4 | 31* | -6 | 6
O=C(O)CCCCCCCCc1cn(Cc2ccc(C(=O)c3ccccc3)cc2)nn1 | 0 | 1 | 3 | 3 | 42*
O=C(Nc1ccccc1C(=O)O)c1cccc(NC(=O)c2ccccc2Cl)c1 | 1 | 6 | 0 | 64* | 17
Cc1ccc(-c2cc(C(F)F)nc(NCc3cccnc3)n2)cc1 | 1 | -2 | 42* | -23 | 1
CCOC(=O)c1c(C)oc2ncnc(N3CCN(c4ccccc4OC)CC3)c12 | -1 | x | -12 | x | x
CC(C)(C)NC(=O)NC(=O)CN1CCc2ccccc21 | -1 | -3 | 6 | 1 | 0
Cc1oc2c(CN3CCCC3)c(O)ccc2c(=O)c1-c1ccccc1 | 0 | -3 | 10 | -8 | 2
O=C(CSc1nc2sc3c(c2c(=O)n1-c1ccccc1)CCCC3)NCc1ccco1 | 2 | 2 | -10 | -6 | -1
CCOC(=O)Nc1sc(C(=O)N(CC)CC)c(C)c1C(=O)OCC | 1 | -6 | 45* | -11 | -11
CCCn1c(=O)c2sccc2n2c(CCCC(=O)NC3CCC(C)CC3)nnc12 (centres undefined) | 0 | x | x | x | x
COc1ccc(CCN2C(=O)CN(C3CCCCCC3)C(=O)C2c2ccc(C)cc2)cc1OC (centres undefined) | 1 | x | -11 | x | x
NS(=O)(=O)c1cccc(NC(=O)COC(=O)C2(c3cccc(F)c3)CCCC2)c1 | -2 | 4 | -8 | 7 | 51*
CCOC(=O)c1c(C)[nH]c(C)c1S(=O)(=O)N1CCC(C(=O)Nc2ccccc2CC)CC1 | 0 | x | 2 | x | x
Cn1cnc(S(=O)(=O)N2CCC(C(=O)NCc3ccccc3)CC2)c1 | 1 | x | 5 | x | x
CCCCNC(=O)C(NC(=O)c1ccc(=O)[nH]c1)C(=O)c1ccccc1 (centres undefined) | x | -8 | x | -2 | x
Cc1nc2ccc(-c3nc4ccccc4o3)cc2[nH]1 | 1 | -1 | -2 | 0 | -10
CC(=O)c1cccc(NC(=O)N[C@@H](CC(C)C)C(=O)O)c1 | 1 | -2 | 6 | -12 | 33*
